Shown are actives, neighbours in structure and some others; about 2.5% of the full set was active somewhere.
MBD2 inh = MBD2-methylated oligo binding inhibition. Q9UBB5. TR-FRET, MBD2 binding to methylated oligonucleotide. inhibition, % at 4.4 µM. 370,000 compounds, 0.31% hits. AID 686964; in the data active = inhibition above about 13%
PRMT1 inh = blocks human protein arginine methyltransferase 1. AID 652257. Q99873. 370,000 compounds, 1.3% hits. inhibition, % at 2.79 µM. recombinant PRMT1, activity-based probe fluorescence polarization;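 active = inhibition above about 21% made by adding two undisclosed values, limit read from the data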
Target sequence (Q99873 whole entry, looked up): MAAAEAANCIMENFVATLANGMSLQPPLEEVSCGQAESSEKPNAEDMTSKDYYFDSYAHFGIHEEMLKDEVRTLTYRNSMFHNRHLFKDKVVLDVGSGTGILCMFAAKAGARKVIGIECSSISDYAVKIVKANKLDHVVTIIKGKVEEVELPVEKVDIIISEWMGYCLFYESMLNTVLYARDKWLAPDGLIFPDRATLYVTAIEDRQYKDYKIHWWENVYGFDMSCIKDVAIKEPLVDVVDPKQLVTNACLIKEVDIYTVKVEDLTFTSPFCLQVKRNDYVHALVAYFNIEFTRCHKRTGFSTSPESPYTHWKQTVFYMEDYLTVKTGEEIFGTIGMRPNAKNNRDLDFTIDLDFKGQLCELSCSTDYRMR
LEDGF integ inh = blocks HIV-1 LEDGF/p75-dependent DNA integration; 370,000 compounds, 0.64% hits; inhibition, % at 3.7 µM; TR-FRET IN-LEDGF/p75 DNA integration, Eu/Cy5;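 active = inhibition above the screen-wide mean plus 3 SD, cut at about 13% in these data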;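 note: signal is the Cy5 over europium emission ratio at 671 and 618 nm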
UHRF1 MBD2 ctr = blocks human UHRF1 binding to methylated DNA. Q96T88. UHRF1 binding to methylated oligo, TR-FRET. inhibition, % at 4.4 µM. 370,000 compounds, 0.75% hits. AID 687016; in the data active = inhibition above about 21%;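 note: UHRF1 SRA domain binding a hemimethylated CpG hairpin DNA probe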
IN multimer up = counter-screen for LEDGF/p75 integration inhibitors: HIV-1 integrase multimerization activators. shares compounds with LEDGF integ inh. TR-FRET HIV-1 integrase multimerization, biochemical. activation, % at 7.7 µM. 2,000 compounds, 17% hits. AID 1053131; in the data active = activation above about 8.9%
TR-FRET interf = TR-FRET optical interference, LEDGF/p75 integration counter-screen; shares compounds with LEDGF integ inh; TR-FRET optical interference counterscreen, HIV-1 IN multimerization; inhibition, % at 7.7 µM; 2,000 tested, under 10 active;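 active = inhibition above the mean over all tested compounds plus 3 SD, which no compound reached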
LEDGF integ conf = LEDGF/p75-dependent HIV-1 integration inhibition, confirmation. inhibition, % at 3.7 µM. 2,000 compounds, 36% hits. TR-FRET LEDGF/p75-dependent HIV-1 integration, biochemical. AID 1053136. shares compounds with LEDGF integ inh; in the data active = inhibition above about 14%
Large screens that a line does not name were inactive (follow-up assays come after a bar, where shown).

CCOC(=O)c1csc(N)n1	none
COc1ccc(-n2c(N)c(C(=O)NCC3CCCO3)c3nc4ccccc4nc32)c(OC)c1 (configuration not stated)	LEDGF integ inh 19 | IN multimer up inactive | TR-FRET interf inactive | LEDGF integ conf inactive
O=C(N/N=C/C=C/c1ccco1)c1cnccn1	LEDGF integ inh 26 | IN multimer up inactive | TR-FRET interf inactive | LEDGF integ conf 20
CC1CCCCC1NC(=O)COC(=O)c1cc(=O)[nH]c2ccccc12 (configuration not stated)	none
COc1cc(OC)c(C(=O)O/N=C(\N)c2cccc(C)c2)cc1OC	LEDGF integ inh 17.1 | IN multimer up inactive | TR-FRET interf inactive | LEDGF integ conf inactive
C(=N\NC1=Nc2cccc3cccc1c23)/c1ccccc1	LEDGF integ inh 19 | IN multimer up inactive | TR-FRET interf inactive | LEDGF integ conf inactive
COc1ccc(-c2cc(C(F)(F)F)c3c(N)c(C(=O)NCCSC)sc3n2)cc1	none
CN(C)S(=O)(=O)c1ccc(Cl)c(C(=O)OCC(=O)NNC(=O)c2cccs2)c1	none
COc1ccccc1-c1nnc2sc(COc3ccccc3)nn12	LEDGF integ inh 27.8 | IN multimer up inactive | TR-FRET interf inactive | LEDGF integ conf inactive
COCCNC(=O)C1(S(=O)(=O)c2ccccc2)CC=CC1	LEDGF integ inh 24 | IN multimer up inactive | TR-FRET interf inactive | LEDGF integ conf inactive
O=C1c2cccc3c2N(CCC3)C(=O)C1(F)c1ccccc1 (configuration not stated)	LEDGF integ inh 14.1 | IN multimer up inactive | TR-FRET interf inactive | LEDGF integ conf inactive
Cc1ccc(/C=C2\Oc3cc(OCC(=O)NN)ccc3C2=O)o1	LEDGF integ inh 21 | IN multimer up inactive | TR-FRET interf inactive | LEDGF integ conf 14
CCOC(=O)C1=CN(CC2CCCCC2)CCC1=O	none
O=C(NC(=S)NCc1ccccc1)c1ccccc1F	none
COc1ccc(CN(CC#Cc2ccc(C)cc2)C(N)=NC(=O)CCc2ccccc2)c(OC)c1	none
CN(C)CCCNc1oc(/C=C/c2cccs2)nc1S(=O)(=O)c1ccccc1	none
Cc1nn(Cc2ccc(F)cc2)c(C)c1NC(=O)c1noc2c1CCCCC2	LEDGF integ inh 40 | IN multimer up inactive | TR-FRET interf inactive | LEDGF integ conf inactive
COC(=O)[C@H](CC(C)C)NC(=O)/C=C/[C@H]1O[C@@H](n2cc(C)c(=O)[nH]c2=O)C[C@@H]1O	none
Cc1ccc(-c2c(C(=O)O)c(C(=O)O)c3n2CSC3)cc1	PRMT1 inh 24, LEDGF integ inh 14 | IN multimer up inactive | TR-FRET interf inactive | LEDGF integ conf inactive
C=CCn1c(NC(=O)c2ccccc2)nc2ccccc21	LEDGF integ inh 15, UHRF1 MBD2 ctr 72 | IN multimer up inactive | TR-FRET interf inactive | LEDGF integ conf 14
COc1ccccc1NC(=O)CSCC(=O)N1c2ccccc2CCc2ccccc21	LEDGF integ inh 13.4 | IN multimer up inactive | TR-FRET interf inactive | LEDGF integ conf inactive
O=c1[nH]c(Nc2ccc(F)cc2)cc2ccccc12	LEDGF integ inh 52.9 | IN multimer up inactive | TR-FRET interf inactive | LEDGF integ conf 66.6
O=C(CC1C(=O)NCCN1Cc1c(F)cccc1Cl)NCCC1=CCCCC1 (configuration not stated)	none
Nn1c(SCC(=O)NC2CCCCCC2)nnc1-c1ccco1	none
O=C(COc1ccccc1[N+](=O)[O-])NCCC1=CCCCC1	LEDGF integ inh 18 | IN multimer up inactive | TR-FRET interf inactive | LEDGF integ conf inactive
COc1cccc(NC(=O)c2cc(OC)c(OC)c(OC)c2Br)c1	LEDGF integ inh 14.0 | IN multimer up inactive | TR-FRET interf inactive | LEDGF integ conf inactive
CC1=C(SCc2ccccc2)C(=O)c2ccccc2C1=O	PRMT1 inh 66, LEDGF integ inh 24 | IN multimer up inactive | TR-FRET interf inactive | LEDGF integ conf 44
C=CCCC1CN(Cc2ccc(OC)cc2)S(=O)(=O)c2c(Oc3ccc(C(C)C)cc3)cccc2O1 (configuration not stated)	none
O=C(COc1ccccc1Br)NCCC1=CCCCC1	none
C=CCNC(=O)COC(=O)c1cc(S(=O)(=O)N2CCCCC2)ccc1Cl	none
Cc1ccccc1-n1c(=O)cc(N2CCN(Cc3ccccc3)CC2)[nH]c1=O	LEDGF integ inh 18 | IN multimer up inactive | TR-FRET interf inactive | LEDGF integ conf inactive
Cc1cc(Br)cn2c(Cc3ccsc3)c(-c3cccc(Cl)c3)nc12	none
O=C(NNC(=O)C1CCN(S(=O)(=O)c2ccc(Cl)cc2)CC1)c1ccc(Cl)cc1	LEDGF integ inh 83.9 | IN multimer up inactive | TR-FRET interf inactive | LEDGF integ conf inactive
O=S1(=O)c2c(cccc2N2CCC[C@H]2CO)O[C@@H]2CCN1C2	none
C#CCNc1cc(-c2ccccc2)nc2ncnn12	none
Cc1cc(C)nc(SC2CC(=O)N(c3ccc(Br)cc3)C2=O)n1 (configuration not stated)	none
CCC(c1nnc(SCC(=O)Nc2cc(C)on2)o1)N(C)C (configuration not stated)	none
CC(=O)c1c(N2CCCC2)nc(=S)n(-c2ccccc2)c1C	none
O=S(=O)(c1ccc2c(c1)N(Cc1ccc(Cl)cc1)C1CCCN21)N1CCOCC1 (configuration not stated)	LEDGF integ inh 23 | IN multimer up inactive | TR-FRET interf inactive | LEDGF integ conf inactive
C[C@H](CO)N1C[C@H](C)[C@H](CN(C)Cc2ccncc2)OCc2ccccc2-c2c(n(C)c3ccccc23)C1=O	none
CC(=O)NC1C(=O)N(CCN2CCOCC2)c2ccc(Br)cc21 (configuration not stated)	LEDGF integ inh 16 | IN multimer up inactive | TR-FRET interf inactive | LEDGF integ conf 37
Cc1ccc(/C=C2/C(=O)N(c3ccccc3)C(=S)N2C)o1	none
NC[C@H](O)c1ccc(O)c(O)c1	LEDGF integ inh 15 | IN multimer up inactive | TR-FRET interf inactive | LEDGF integ conf inactive
CSC1(SC2=NCCN2)SC2(NCCN2)S1	LEDGF integ inh 23 | IN multimer up inactive | TR-FRET interf inactive | LEDGF integ conf inactive
Cc1cc(OCC(=O)OCC(=O)c2c(N)n(C)c(=O)n(C)c2=O)ccc1Cl	none
O=S(=O)(c1ccc(NC(=S)N/N=C/c2c3ccccc3cc3ccccc23)cc1)N1CCOCC1	none
CCc1ccc(N2C=C(C(=O)OC)C(c3cccc4ccccc34)C(C#N)=C2N)cc1 (configuration not stated)	LEDGF integ inh 22 | IN multimer up inactive | TR-FRET interf inactive | LEDGF integ conf inactive
COC(=O)C1=CN(c2ccc(OC)cc2)C(N)=C(C#N)C1c1cccc2ccccc12 (configuration not stated)	none
Cc1noc(C)c1NC(=O)N(C)C[C@H]1Oc2ccc(NC(=O)C3CCCCC3)cc2C(=O)N([C@H](C)CO)C[C@@H]1C	none
COc1ccc(CN(C)C(=O)CCC(=O)N2CCN(S(=O)(=O)c3ccc(Cl)cc3)CC2)c(OC)c1	none
COC(=O)Nc1ccc(S(=O)(=O)N2CCC(C(=O)NCc3ccc4c(c3)OCO4)CC2)cc1	none
